Here are results for 31 compounds from the supplement of paper PMC12350171.

Structures can show the parent of a compound that is named as a salt.

The assay has as its system Haemophilus parainfluenzae. Briefly: growth AUC normalised to DMSO control (fraction of control); higher = less growth inhibition, active = hit call of the paper. The conditions noted are these: 20 µM. The method in brief: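 Hemin and NAD were added to the medium for Haemophilus parainfluenzae. All pathogens, after two anaerobic passages, were inoculated at a starting OD578 of 0.01 into pre-reduced mGAM plates with 20 μM compound and 1% DMSO under breathable seals, and OD578 was read hourly for 24 h in three biological replicates. AUC of each growth curve was obtained with the trapezoidal rule up to the exponential-to-stationary transition and normalised to DMSO controls from the same plate.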
For the compound `NS(=O)(=O)c1cc(C(=O)O)c(NCc2ccco2)cc1Cl` [Furosemide], the “growth AUC normalised to DMSO control” value is 1 (inactive).

Regarding `C[n+]1ccccc1/C=N/O` [Pralidoxime chloride], the “growth AUC normalised to DMSO control” value was 0.915 (inactive).

`COc1cc(C(=O)OCCCN2CCCN(CCCOC(=O)c3cc(OC)c(OC)c(OC)c3)CC2)cc(OC)c1OC` [Dilazep dihydrochloride]: the “growth AUC normalised to DMSO control” value is 0.97 (inactive).

For `CCOC(=O)C(C)(C)Oc1ccc(Cl)cc1` [Clofibrate], the “growth AUC normalised to DMSO control” value is 1.01 (inactive).

Consider `COc1cc(C)c(/C=C/C(C)=C/C=C/C(C)=C/C(=O)O)c(C)c1C` [Acitretin], for which the “growth AUC normalised to DMSO control” value is 0.995 (inactive).

`NC[C@@H]1O[C@@H](O[C@H]2[C@H](O)[C@@H](O[C@H]3O[C@H](CO)[C@@H](O)[C@H](N)[C@H]3O)[C@H](N)C[C@@H]2N)[C@@H](O)[C@H](O)[C@H]1O` [Kanamycin A sulfate]: the “growth AUC normalised to DMSO control” value is 0.976 (inactive).

On to `O=c1[nH]c(=O)n([C@H]2C[C@H](O)[C@@H](CO)O2)cc1I` [Idoxuridine], for which the “growth AUC normalised to DMSO control” value is 0.942 (inactive).

Take `Nc1ccc(O)c(C(=O)O)c1` [Mesalamine]: the “growth AUC normalised to DMSO control” value was 1.05 (inactive).

Take `CN1CCN2c3ncccc3Cc3ccccc3C2C1` (stereo unspecified) [Mirtazapine]: the “growth AUC normalised to DMSO control” value was 1.49 (inactive).

Regarding `O=C(COc1ccc(Cl)cc1)N1CCN(Cc2ccc3c(c2)OCO3)CC1` [Fipexide hydrochloride], the “growth AUC normalised to DMSO control” value is 0.836 (inactive).

As for `O=c1[nH]cc(F)c(=O)[nH]1` [5-fluorouracil], the “growth AUC normalised to DMSO control” value was 0.654 (active).

Turning to `Nc1ncnc2c1ncn2[C@@H]1O[C@H](CO)[C@@H](O)[C@@H]1O` [Vidarabine], the “growth AUC normalised to DMSO control” value is 0.96 (inactive).

As for `O=S(=O)(O)CCS` [Coenzyme M], the “growth AUC normalised to DMSO control” value was 1.06 (inactive).

Turning to `CN1CCCC(CC2c3ccccc3Sc3ccccc32)C1` (stereo unspecified) [Metixene hydrochloride], the “growth AUC normalised to DMSO control” value was 0.999 (inactive).

Turning to `CC(=O)S[C@@H]1CC2=CC(=O)CC[C@]2(C)[C@H]2CC[C@@]3(C)[C@@H](CC[C@@]34CCC(=O)O4)[C@H]12` [Spironolactone], the “growth AUC normalised to DMSO control” value is 0.891 (inactive).

Turning to `Nc1nc(NC2CC2)c2ncn([C@H]3C=C[C@@H](CO)C3)c2n1` [Abacavir sulfate], the “growth AUC normalised to DMSO control” value was 0.979 (inactive).

Consider `CC(N)(Cc1ccc(O)c(O)c1)C(=O)O` (stereo unspecified) [(L) Methyldopa], for which the “growth AUC normalised to DMSO control” value was 1.04 (inactive).

Regarding `CCCOc1ccc(C(=O)OCCN(CC)CC)cc1N` [Proparacaine hydrochloride], the “growth AUC normalised to DMSO control” value is 1.01 (inactive).

As to `NNc1nncc2ccccc12` [Hydralazine hydrochloride], the “growth AUC normalised to DMSO control” value was 1.03 (inactive).

Consider `CC(C)NCC(O)c1ccc(O)c(O)c1` (single isomer, unassigned; (+)) [(+) Isoproterenol-(+)-bitartrate salt], for which the “growth AUC normalised to DMSO control” value was 1.02 (inactive).

Consider `Nc1nc(F)nc2c1ncn2[C@@H]1O[C@H](CO)[C@@H](O)[C@@H]1O` [Fludarabine], for which the “growth AUC normalised to DMSO control” value was 1.01 (inactive).

With `CC(=O)O[C@H]1C[C@@]2(C)[C@@H](C[C@@H](O)[C@H]3[C@@]4(C)CC[C@@H](O)[C@@H](C)[C@@H]4CC[C@@]32C)/C1=C(\CCC=C(C)C)C(=O)O` [Fusidic acid sodium salt], the “growth AUC normalised to DMSO control” value was 0.345 (active).

For the compound `Cc1cc(C(C)(C)CC(C)(C)C)ccc1OCCOCC[N+](C)(C)Cc1ccccc1` [Methyl benzethonium chloride], the “growth AUC normalised to DMSO control” value is 0.994 (inactive).

As to `Cc1cc(-c2ccccc2)nnc1NCCN1CCOCC1` [Minaprine dihydrochloride], the “growth AUC normalised to DMSO control” value was 0.991 (inactive).

As to `Cc1ccc2c(c1)c1c3n2CCNC3CCC1` (stereo unspecified) [Pirlindole mesylate], the “growth AUC normalised to DMSO control” value was 0.995 (inactive).

For `Cc1cccc(C)c1NC(=O)C(C)N` (stereo unspecified) [Tocainide hydrochloride], the “growth AUC normalised to DMSO control” value was 0.99 (inactive).

For the compound `CO[C@@]1(NC(=O)Cc2cccs2)C(=O)N2C(C(=O)O)=C(COC(N)=O)CS[C@@H]21` [Cefoxitin sodium salt], the “growth AUC normalised to DMSO control” value is 0.0362 (active).

`Cc1cc(N)c2ccccc2[n+]1CCCCCCCCCC[n+]1c(C)cc(N)c2ccccc21` [Dequalinium dichloride]: the “growth AUC normalised to DMSO control” value was 0.907 (inactive).

As for `N=C(N)NC(=O)c1nc(Cl)c(N)nc1N` [Amiloride hydrochloride dihydrate], the “growth AUC normalised to DMSO control” value is 1.03 (inactive).

As to `CCN(CC)C(=O)/C(C#N)=C/c1cc(O)c(O)c([N+](=O)[O-])c1` [Entacapone], the “growth AUC normalised to DMSO control” value was 1.06 (inactive).

Turning to `c1ccc([C@H]2CN3CCSC3=N2)cc1` [Levamisole hydrochloride], the “growth AUC normalised to DMSO control” value is 0.991 (inactive).
